{"source": "PubChem BioAssay AID588342", "about": "(National Center for Advancing Translational Sciences (NCATS), 2011)", "note": "The whole screen tested about 360,000 compounds, of which about 25,000 (6.9%) were called active. Where a call stands in place of a potency, no number is given. Not shown: some 9% with an inconclusive outcome. Calls come from the whole dose curve; as a rule, active = well fitted inhibition curve with a large enough effect; inconclusive = small, poorly fitted or top-dose-only effect; inactive = flat fitted curve, though single readings scatter. Many of the other results were omitted from the sample, so actives are more common in it than they were. Potency is the fitted concentration of half-maximal effect."}
{"target": "Luciferin 4-monooxygenase (Photinus pyralis) (UniProt P08659)", "sequence (P08659 whole entry, looked up)": "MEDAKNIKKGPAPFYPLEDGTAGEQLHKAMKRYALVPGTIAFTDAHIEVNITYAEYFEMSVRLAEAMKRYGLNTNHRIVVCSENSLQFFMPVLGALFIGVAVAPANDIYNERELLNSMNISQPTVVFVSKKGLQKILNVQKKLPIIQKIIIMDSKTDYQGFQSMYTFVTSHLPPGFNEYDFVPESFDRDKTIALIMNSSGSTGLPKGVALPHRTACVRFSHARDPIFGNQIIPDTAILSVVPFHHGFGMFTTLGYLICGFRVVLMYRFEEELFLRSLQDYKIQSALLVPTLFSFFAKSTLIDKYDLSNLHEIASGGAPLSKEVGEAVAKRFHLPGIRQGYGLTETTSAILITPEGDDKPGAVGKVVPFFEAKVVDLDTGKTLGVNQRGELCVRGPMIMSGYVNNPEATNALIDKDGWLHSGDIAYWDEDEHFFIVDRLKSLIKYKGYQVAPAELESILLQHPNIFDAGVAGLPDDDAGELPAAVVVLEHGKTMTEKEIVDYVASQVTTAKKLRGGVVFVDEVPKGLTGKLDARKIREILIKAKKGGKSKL", "experiment": "qHTS profiling assay for firefly luciferase inhibitor/activator using purifed enzyme and Km concentrations of substrates (counterscreen for miR-21 project); note: nearly all actives have a fitted effect of over 55% in size", "settings": "purified FLuc, luminescence inhibition; series mostly up to 57.5 µM", "outline": "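Biochemical qHTS of compounds, final roughly 60 µM downward over six points, against 10 nM purified firefly luciferase using Km concentrations of substrates (10 uM D-luciferin, 10 uM ATP) in Tris acetate pH 7.5 buffer; luminescence output.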"}
{"smiles": "Cc1ccc2[nH]cc(CCCN3C(=O)c4ccccc4C3=O)c2c1", "Potency": "inactive"}
{"smiles": "Cc1ccc(Cl)cc1N1CCN(C(=O)c2cnc3c(-c4ccc(F)cc4)c(C)nn3c2C)CC1", "Potency": "inactive"}
{"smiles": "C/C(=C\\c1ccco1)C1Nc2cccc3cccc(c23)N1", "Potency": "10.7 µM (active)"}
{"smiles": "COc1ccc(NC(=O)CN(C)C(=O)c2ccc(COc3ccccc3)o2)cc1", "Potency": "inactive"}
{"smiles": "COc1cc(Cl)c(C)cc1NC(=O)CN1CCCCCC1", "Potency": "inactive"}
{"smiles": "NC(N)=N/N=C/c1ccc(OCc2ccc(Cl)cc2Cl)cc1", "Potency": "16.9 µM (active)"}
{"smiles": "Cc1nc2ccn(Cc3cccs3)c(=O)c2cc1C(=O)NCc1ccc(Cl)cc1", "Potency": "inactive"}
{"smiles": "O=C(NCc1ccc(F)cc1)c1ccc(Cn2c(SCc3ccc(F)cc3)nc3cccnc32)cc1", "Potency": "4.78 µM (active)"}
{"smiles": "CCCc1cc(-c2n[nH]c(=S)n2Cc2ccccc2)cs1", "Potency": "inactive"}
{"smiles": "COc1ccc(NC(=O)CCC(=O)Nc2nnc(C3CCCCC3)s2)cc1", "Potency": "inactive"}
{"smiles": "Cc1cccc(NC(=O)Nc2cccc(Oc3c(F)c(F)c(F)c(F)c3F)c2)c1", "Potency": "inactive"}
{"smiles": "COCCn1c(C)cc(C(=O)COC(=O)CNC(=O)c2ccco2)c1C", "Potency": "inactive"}
{"smiles": "CSc1oc(-c2cccs2)nc1S(=O)(=O)c1ccc(Br)cc1", "Potency": "inactive"}
{"smiles": "COc1cc(C(=O)N(Cc2ccc(C(C)C)cc2)C2CCS(=O)(=O)C2)cc(OC)c1OC", "note": "(configuration not stated)", "Potency": "inactive"}
{"smiles": "Cc1nc2nc(SCC(=O)N(Cc3ccccc3)C(C)C)nn2c(C)c1Cc1ccccc1Cl", "Potency": "inactive"}
{"smiles": "CC(=O)c1ccc(NC(=O)CSc2nnc(NC(=O)Nc3ccccc3)s2)cc1", "Potency": "0.478 µM (active)"}
{"smiles": "COc1ccccc1C(=O)CSc1cccc[n+]1[O-]", "Potency": "inactive"}
{"smiles": "CCc1ccccc1NC1c2ccccc2C(=O)N1c1cccnc1", "note": "(configuration not stated)", "Potency": "inactive"}
{"smiles": "CC(C)NS(=O)(=O)c1ccc(NC(=O)c2cccnc2)cc1", "Potency": "inactive"}
{"smiles": "COc1cc(C(c2c(NC(=O)c3ccco3)sc(C)c2C)N2CCOCC2)cc(OC)c1OC", "note": "(configuration not stated)", "Potency": "inactive"}
{"smiles": "COc1ccc(NS(=O)(=O)c2ccc(C)c(C(=O)NNC(=O)c3csc(N4CCOCC4)n3)c2)cc1", "Potency": "inactive"}
{"smiles": "CN(C(=O)COC(=O)CCCc1c[nH]c2ccccc12)c1c(N)n(Cc2ccccc2)c(=O)[nH]c1=O", "Potency": "inactive"}
{"smiles": "Cc1noc(NS(=O)(=O)c2ccc(NC(=O)c3oc4ccc(F)cc4c3C)cc2)c1C", "Potency": "15.1 µM (active)"}
{"smiles": "CC(=O)c1ccc(NC(=O)COc2ccccc2-c2nc(-c3ccccc3)no2)cc1", "Potency": "inactive"}
{"smiles": "Cc1csc(NC(=O)NC2(C(F)(F)F)Oc3ccccc3O2)n1", "Potency": "inactive"}
{"smiles": "O=C(CSc1nccn1Cc1ccc(Cl)cc1)NCc1ccccc1", "Potency": "inactive"}
{"smiles": "CCCc1nc2ccccc2c(=O)n1NC(=O)c1c(O)c2ccccc2[nH]c1=O", "Potency": "inactive"}
{"smiles": "O=C(NC1CC(=O)N(c2ccc(Cl)cc2)C1)C1CCCC1", "note": "(configuration not stated)", "Potency": "inactive"}
{"smiles": "COC(=O)c1sc(-c2ccc(C(C)(C)C)cc2)cc1NC(=O)/C=C/C(=O)O", "Potency": "1.51 µM (active)"}
{"smiles": "Oc1ccc(-c2nc3ccc(Cl)cn3c2Nc2ccc3c(c2)OCO3)cc1", "Potency": "inactive"}
{"smiles": "COc1ccccc1NC(=O)Cn1cnc2ccc(S(=O)(=O)N3CCC(C)CC3)cc2c1=O", "Potency": "inactive"}
{"smiles": "COc1ccc2c(Cl)c(C(=O)NCc3ccco3)sc2c1", "Potency": "10.7 µM (active)"}
{"smiles": "CC(=O)c1c(C)oc2ccc(NS(=O)(=O)c3ccc(C(=O)O)cc3)cc12", "Potency": "inactive"}
{"smiles": "Cc1ccc(NC(=O)CSCC(=O)Nc2sccc2C#N)cc1", "Potency": "inactive"}
{"smiles": "CCn1c(NC(=O)c2nn(C)cc2Br)nc2ccccc21", "Potency": "inactive"}
{"smiles": "Cc1cc2c(=O)n(CC(=O)NCC(=O)Nc3ccc(C(C)C)cc3)cnc2s1", "Potency": "inactive"}
{"smiles": "C=CCn1c(SCc2c(C)noc2C)nc2sc3c(c2c1=O)CCC(C)C3", "note": "(configuration not stated)", "Potency": "inactive"}
{"smiles": "COc1cc(OC)cc(-c2nc(=S)n3ccsc3n2)c1", "Potency": "inactive"}
{"smiles": "O=C(CSc1nnc(C2CC2)n1Cc1ccccc1)Nc1cccnc1Cl", "Potency": "inactive"}
{"smiles": "COc1ccc(C)cc1NC(=O)CCCN1C(=O)NC(C)(C)C1=O", "Potency": "inactive"}
{"smiles": "CC1CCCN(c2nc3c(S(=O)(=O)c4ccc(C(C)C)cc4)nnn3c3ccsc23)C1", "note": "(configuration not stated)", "Potency": "inactive"}
{"smiles": "C(=N/Nc1cc(N2CCOCC2)nc(N2CCOCC2)n1)/c1ccccc1", "Potency": "inactive"}
{"smiles": "Cc1ccc(-n2c(CNc3ccc(F)cc3)nnc2SCC(=O)N2CCOCC2)cc1", "Potency": "inactive"}
{"smiles": "Cc1cccc(OCCNC(=O)CSc2ccc(C(F)(F)F)cc2[N+](=O)[O-])c1", "Potency": "inactive"}
{"smiles": "Cc1ccc(OCC(=O)Nn2cnc3ccccc32)cc1", "Potency": "inactive"}
{"smiles": "COc1ccc(C(=O)OC(C)C(=O)NC2CCCC2)cc1S(=O)(=O)N1CCOCC1", "note": "(configuration not stated)", "Potency": "inactive"}
{"smiles": "Cc1ccnc(Nc2nc3ccccc3s2)n1", "Potency": "1.9 µM (active)"}
{"smiles": "Cc1ccc(C(=O)CNc2ccc(F)cc2)cc1", "Potency": "4.78 µM (active)"}
{"smiles": "Cc1ncc(CC(=O)n2cc(C(=O)c3cc(Cl)ccc3O)cn2)s1", "Potency": "inactive"}
{"smiles": "COc1cc2nc(SCc3ccc(F)cc3)n3nc(CCn4c(C)nc5ccccc54)nc3c2cc1OC", "Potency": "inactive"}
{"smiles": "CSc1ccc(CCNC(=O)CS(=O)(=O)Cc2nc(-c3ccccc3F)oc2C)cc1", "Potency": "inactive"}
{"smiles": "CCCCN(C)CCCNC(=O)CN1N=C(c2ccc(OC)cc2)CCC1=O", "Potency": "inactive"}
{"smiles": "OCc1cnc(SCc2ccc(F)cc2)n1Cc1ccc(F)cc1", "Potency": "inactive"}
{"smiles": "Cc1ccccc1NC(=O)Cn1c(=O)n(CC2CCC(C(=O)NCCc3ccccc3)CC2)c(=O)c2ccccc21", "note": "(configuration not stated)", "Potency": "inactive"}
{"smiles": "CCc1cccc(NC(=O)Cn2nc(CC)n3c(cc4cc(C)ccc43)c2=O)c1", "Potency": "inactive"}
{"smiles": "COc1ccc(S(=O)(=O)N(C)CC(=O)Nc2ccc3c(c2)OCCO3)cc1OC", "Potency": "inactive"}
{"smiles": "Cc1nnc(C)n1-c1ccc(C(=O)Nc2cccc(Br)c2)cc1", "Potency": "inactive"}
{"smiles": "CC(C)(C)NC(=O)NCc1ccco1", "Potency": "inactive"}
{"smiles": "Cc1csc(SCC(=O)Nc2sccc2C#N)n1", "Potency": "2.13 µM (active)"}
{"smiles": "Cc1cccc(Nc2cc(C)nc(-n3nc(C)cc3C)n2)c1", "Potency": "inactive"}
{"smiles": "CCCOc1ccc(C(=O)Nc2ccc3oc(-c4cccc(Cl)c4Cl)nc3c2)cc1", "Potency": "inactive"}
{"smiles": "Cc1ccsc1C(=O)OCC(=O)c1cc2ccccc2o1", "Potency": "5.36 µM (active)"}
{"smiles": "Brc1cccc(-c2nnc3n2CCC3)c1", "Potency": "inactive"}
{"smiles": "CCOc1ccc(NC(=O)CN(C)C(=O)CSc2ccccc2)cc1OCC", "Potency": "inactive"}
{"smiles": "Cc1ccc(CNC(=O)c2cccc3c2C(=O)c2ccc(N4CCC(C)CC4)cc2S3(=O)=O)cc1", "Potency": "inactive"}
{"smiles": "O=C1C=C(c2cccc(Br)c2)C[C@@H](c2ccc(F)cc2)C1", "Potency": "inactive"}
{"smiles": "O=C1N=C(N2CCOCC2)S/C1=C\\C=C/c1ccccc1", "Potency": "10.7 µM (active)"}
